PubChem BioAssay AID457 (Sanford-Burnham Center for Chemical Genomics, 2006)
Hit rate of the full screen: of about 10,000 compounds, about 20 (0.2%) were called active. The rule behind the calls is not given here. A selection follows.

Assay: boosters of cytokine-driven VCAM-1 levels – imaging, high-content imaging, pooled HUVEC, TNFa stimulus (AID 457)
Conditions: TNFa-induced VCAM-1 immunofluorescence imaging; concentration not given here

Compound	augmentation
CC(C)Oc1cc2oc(=O)c3c(c2cc1Cl)CCC3	inactive
O=C(CSc1nc2ccccc2s1)N1CCN(C(=O)c2ccco2)CC1	inactive
CCOc1ccccc1N1CCN(S(=O)(=O)c2cccc3nsnc23)CC1	inactive
Cn1c(=O)c2c(nc(NCc3ccccc3)n2CCCc2ccccc2)n(C)c1=O	inactive
CCOC(=O)c1[nH]c(CSc2nnc(-c3ccc(OC)cc3)o2)c(C(=O)OCC)c1C	inactive
O=C(Nc1cnn(C23CC4CC(CC(C4)C2)C3)c1)c1cnn2c(C(F)(F)F)cc(-c3ccco3)nc12	inactive
Cc1noc(C)c1CSc1ccccc1C(=O)N1CCN(c2ccccc2)CC1	inactive
CCn1cc(C2=NCC(C)O2)c2ccccc21 (configuration not stated)	inactive
CCC(=O)N1CCc2cc(Br)cc(S(=O)(=O)C3(C(=O)OC)CC3)c21	inactive
COc1ccc(Cl)cc1NC(=O)CCN1CCN(c2ccccc2C)CC1	inactive
COC(=O)c1ccc2ncccc2c1	inactive
Cc1cccc(C2CC(c3ccccc3)Nc3nc(N)nn32)c1 (configuration not stated)	inactive
O=C(NCCCN1CCCC1=O)c1cncc(Br)c1	inactive
Cc1ccccc1-c1noc(N)c1C#N	inactive
COc1ccccc1-c1nnc(SCC(=O)NC2CCCCC2)o1	inactive
O=C(CSc1nnnn1-c1ccccc1Cl)Nc1ccc2c(c1)OCCO2	inactive

Compound	augmentation
O=C(CCNC(=O)c1ccc(Br)o1)NC1CCCC1	inactive
N#Cc1cnn(Cc2ccc(Cl)cc2)c1N	inactive
COc1ccc(N2CCN(C(=O)CSc3ccccc3)CC2)cc1	inactive
Cc1csc(NC(=O)c2cccc(S(=O)(=O)N3CCCCC3)c2)n1	inactive
COCc1[nH]nc2c1C(c1cc(OC)c(O)c(OC)c1)C(C#N)=C(N)O2 (configuration not stated)	inactive
Cc1cc(NC(=O)CCC(=O)N(c2cccnc2)C(C(=O)NC2CCCC2)c2ccccc2F)no1 (configuration not stated)	inactive
CN(C)c1ccc(CNn2cnnc2)cc1	inactive
O=C(NC1CC2CCC1C2)c1ccc(CN2CCOCC2)cc1 (configuration not stated)	inactive
CCOc1ccc2nc(NC(=O)CSc3nc4ccccc4c(=O)n3Cc3ccco3)sc2c1	inactive
c1ccc(-n2ncc3c(N4CCCCC4)ncnc32)cc1	inactive
CCOc1ccccc1C(=O)NCC(=O)OCC(=O)N1C(C)CCCC1C (configuration not stated)	inactive
Cc1nc2oc3c(NCc4ccccn4)ncnc3c2c2c1COC(C)(C)C2	inactive
O=C(c1ccc(NS(=O)(=O)c2cccs2)cc1)N1CCCCC1	inactive
COCCNC(=O)c1ccc2c(c1)nc(C)n2-c1cccc(F)c1	inactive
O=C(c1ccc(Cl)cc1)N(Cc1cccs1)C1CCS(=O)(=O)C1 (configuration not stated)	inactive
CN(C(=O)c1c(Cl)nc2sccn12)C1CCCCC1	inactive
